Laboratory results from PubChem BioAssay AID449762 (Southern Research Specialized Biocontainment Screening …, 2010).
Out of some 330,000 compounds screened, about 1,900 (0.58%) were called active. About 4% were inconclusive and are not listed. The list is a sample of the results. Entries with a potency or affinity are not part of this list. Values without a mark were called inactive. Rule as the data show it: inconclusive = inhibition above about 70% without an active follow-up result; inactive = below that.

test: M. tuberculosis growth inhibition, HTS (AID 449762);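 also: bacterial growth assessed after seven days of incubation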; conditions: M. tuberculosis H37Rv growth inhibition, 7H9 media; at 25 µM; hits give high values

Row | SMILES | inhibition [%]
1 | CC(=O)c1ccc(OCC(=O)N2CCCC2c2ccc3c(c2)OCCCO3)cc1 (stereo not given) | -12.4
2 | NC(=O)CN1CCCC1c1ccc2c(c1)OCCO2 (stereo not given) | -1.31
3 | CCc1nnc(NC(=O)CN2CCN(Cc3cccc(F)c3)CC2)s1 | 13.7
4 | COc1ccc(NS(=O)(=O)c2cccc(C(=O)NCc3ccccn3)c2)cc1 | -5.64
5 | O=C(CCn1cnnn1)Nc1ccc(Cl)cc1Cl | -5.53
6 | O=C(CN1CCCCC1)Nc1nnc(-c2ccccc2)s1 | 5.25
7 | O=C(CN1CCCC1)Nc1ccc([N+](=O)[O-])cc1 | 4.32
8 | O=C(OCC(=O)N1CCCC1)c1ccc(Cl)c([N+](=O)[O-])c1 | -6.77
9 | COc1ccccc1N1CCN(c2ccc3ccccc3n2)CC1 | 1.84
10 | COc1ccccc1N1CCN(c2ccc(Cl)nn2)CC1 | 0.36
11 | CCCNC(=O)NC(=O)COC(=O)c1cccc(NS(=O)(=O)c2ccc(F)c(F)c2)c1 | 5.38
12 | CC1(C2CC2)NC(=O)N(CC(=O)N2CCN(c3ccccc3)CC2)C1=O (stereo not given) | -0.6
13 | Nc1nc(-c2ccco2)nn1C(=O)CCc1ccccc1 | 6.17
14 | CC(=O)c1ccc(NC(=O)C2=CC(c3cccs3)=NS(=O)(=O)N2C)cc1 | 2.16
15 | O=c1[nH]c(Nc2ccc(F)cc2)cc2ccccc12 | -14.1
16 | NS(=O)(=O)c1ccc(NC2=CC(=O)C(=O)c3ccccc32)cc1 | 11.2
17 | CC(=O)Nc1ccc(NC2=CC(=O)c3ccccc3C2=O)cc1 | 3.89
18 | O=c1[nH]c(Nc2ccccc2)cc2ccccc12 | 0.07
19 | COC(=O)CN(c1ccc(C)cc1)S(=O)(=O)c1c(C)[nH]c(=O)[nH]c1=O | -6.71
20 | C=CCSc1nnc(NC(=O)c2ccc(N3CCCC3=O)cc2)s1 | -1.46
21 | C=CC[C@H](CC(=O)NCCO)C(=O)NC[C@@H](OC(=O)[C@@H](CC=C)CC(=O)OC(C)(C)C)c1ccccc1 | -4.9
22 | Cc1cc(N2CCN(c3ccc([N+](=O)[O-])c4cccnc34)CC2)c2ccccc2n1 | -7.93
23 | Cc1ccc(S(=O)(=O)N2CCN(c3ccc(C(F)(F)F)cc3[N+](=O)[O-])CC2)cc1 | 16

Row | SMILES | inhibition [%]
24 | CCC1(CC)C(=O)N(Cc2ccccc2)C(=O)N(Cc2ccccc2)C1=O | -1.75
25 | CCN(c1ccccc1)S(=O)(=O)c1ccc(OC)c(NC(=O)Cc2ccccc2OC)c1 | -3.76
26 | CCN(CCNC(=O)C1CC(=O)N(CCc2ccccc2)C1)c1ccccc1 (stereo not given) | -5.61
27 | CCOc1ccc(/C=N/NC(=S)NC2CC3CC2C2C=CCC32)cc1 (stereo not given) | 7.16
28 | COc1cccc(/C=N/NC(=S)NC2CC3CC2C2C=CCC32)c1O (stereo not given) | -6.6
29 | CC1CCCCC12NC(=O)N(CC(=O)NNC(=O)c1ccc(Br)cc1)C2=O (stereo not given) | 1.45
30 | CCSc1nnc(NC(=O)CSC2=NN3CCCC(=O)N=C3S2)s1 | 2.54
31 | CN(c1cccc(NC(=O)Cc2ccccc2)c1)S(C)(=O)=O | 5.18
32 | O=C(NC(C(=O)N/N=C/c1ccccc1)c1n[nH]c(=O)c2ccccc12)c1ccccc1 (stereo not given) | 2.9
33 | O=C(NC(C(=O)N/N=C/c1ccncc1)c1n[nH]c(=O)c2ccccc12)c1ccccc1 (stereo not given) | 2.1
34 | COc1ccc(CC(=O)Nc2ccccc2N2CCCC2)cc1 | 0.8
35 | Cc1ccc(C2CC(=O)C=C(O)C2)cc1 (stereo not given) | 9.89
36 | COc1ccc(CNC(=O)NCCc2c[nH]c3ccccc23)cc1 | 9.15
37 | CSc1ccccc1NC(=O)COc1nsnc1N1CCOCC1 | 2.19
38 | Cc1cccc(NC(=O)CSc2nc(N)c(NC(=O)c3ccccc3F)c(=O)[nH]2)c1 | -17.1
39 | COC(=O)c1ccc2[nH]c(C(C)(C)O)c(C)c2c1 | -3.19
40 | COc1ccc(C2=NN3C(C2)c2ccccc2OC3c2cccs2)cc1 (stereo not given) | -3.24
41 | c1ccc(C2Oc3ccccc3C3CC(c4cccs4)=NN32)cc1 (stereo not given) | -7.12
42 | COC(=O)COc1cc(=O)oc2ccc(NS(=O)(=O)c3ccccc3)cc12 | 11.6
43 | Cn1cc(C(=O)c2cccc(Cl)c2Cl)cc1C#N | -7.62
44 | COc1ccc(C)cc1NS(=O)(=O)c1ccc(NC(=O)CN(c2cc([N+](=O)[O-])ccc2C)S(C)(=O)=O)cc1 | 0.68
45 | Cc1ccc([N+](=O)[O-])cc1N(CC(=O)NC1CCCC1)S(C)(=O)=O | -1.93
46 | CCN1CCN(C(c2cc(OC)c(OC)c(OC)c2)c2nnnn2C(C)C)CC1 (stereo not given) | -6.3

Row | SMILES | inhibition [%]
47 | CCN1C(=NCCc2ccc([N+](=O)[O-])cc2)N[C@@H](c2ccccc2)[C@H](C(=O)OC)[C@H]1C | -8.81
48 | CCN1C(=NCCc2cccnc2)N[C@@H](c2ccccc2)[C@H](C(=O)OC)[C@H]1C | -0.82
49 | COc1ccc(Nc2oc(-c3ccccc3)nc2C#N)cc1 | -0.48
50 | COC(=O)c1ccc(N2CCN(c3ccccc3)CC2)nc1 | -3.88
51 | FC(F)(F)c1ccc(-n2cnc3ccccc32)nc1 | -0.78
52 | Cc1c(Nc2nc(-c3ccccc3)cs2)c(=O)n(-c2ccccc2)n1C | 0.86
53 | CCOC(=O)c1c(NC(=O)c2cc3n(n2)C(C(F)(F)F)CC(c2ccccc2)N3)sc(C)c1C (stereo not given) | -4.24
54 | O=C(C(c1ccccc1)c1ccccc1)N1CCN(CCN2C(=O)c3cccc4cccc(c34)C2=O)CC1 | -9.17
55 | CC(C)(C)C(=O)N1CCN(CCN2C(=O)c3cccc4cccc(c34)C2=O)CC1 | -4.28
56 | O=C(OCC#CCSc1nnc(-c2cccc3ccccc23)o1)c1ccc2ccccc2c1 | 8.92
57 | O=C(OCC#CCSc1nnc(-c2cccc3ccccc23)o1)c1cc2ccccc2o1 | 36.1
58 | CN1CCN(S(=O)(=O)c2ccc(SCCOc3ccc(Cl)cc3)nc2)CC1 | -1.28
59 | CN1CCN(S(=O)(=O)c2ccc(SCCOc3ccccc3)nc2)CC1 | -0.98
60 | Cc1c(S(=O)(=O)N2CCCCC2)c(=O)n(C)c(=O)n1C | -9.81
61 | CN1C(=O)N(C)C2(c3ccccc3)N(C(C)(C)C)C(=O)NC12c1ccccc1 (stereo not given) | -0.92
62 | Cc1ccc2cc(C)c(N3CCN(c4ccc(F)cc4)CC3)nc2c1 | 0.67
63 | Cc1ccc2cc(C)c(N3CCC(C)CC3)nc2c1 | -2.14
64 | CN(Cc1ccc(Cl)s1)C(=O)CSc1nnc(C2CC2)n1C1CC1 | 2.1
65 | CN(Cc1ccc(Cl)s1)C(=O)CNC(=O)CNC(=O)c1ccc(Cl)cc1Cl | 0.015
66 | O=C(COc1ccc(Cl)cc1Cl)Nc1ccc(-c2ccc(N3CCOCC3)nn2)cc1 | 27.4
67 | Cc1ccc2c(c1)C1C[N+](C)(CC(=O)c3ccccc3)CCC1N2C(=O)c1ccccc1Cl (stereo not given) | -0.23
68 | Cc1ccc2c(c1)C1C[N+](C)(CC(=O)Nc3ccccc3Cl)CCC1N2C(=O)c1ccccc1Cl (stereo not given) | 21.9
69 | CC(C)[C@H](NC(=O)c1ccccc1F)C(=O)Nc1nc2c(s1)CCCC2 | -0.81

Row | SMILES | inhibition [%]
70 | COc1cccc(-c2nc(CS(=O)(=O)CC(=O)Nc3ccccc3Br)c(C)o2)c1 | -5.15
71 | Cc1cc(N2CCCCC2)n2ncc(-c3ccc(Cl)cc3)c2n1 | 94.8
72 | Cc1cc(C)n2cc(-c3ccc(Cl)cc3)c(C(=O)O)c2n1 | 5.32
73 | Cc1nn(C)c(C)c1C1C(C#N)=C(N)Oc2n[nH]c(C)c21 (stereo not given) | 4.26
74 | CC(C)c1ccc(CNc2c([N+](=O)[O-])c(=O)oc3ccccc23)cc1 | 4.35
75 | O=C(O)c1cc(NN=C2c3ccccc3-c3ccccc32)ccc1Cl | 14
76 | Cc1cccc(NN=C2c3ccccc3-c3ccccc32)c1 | 3.47
77 | COc1ccc(-n2c(COc3ccc4c(c3)OCO4)nnc2SCC(=O)O)cc1 | 14.8
78 | Cc1cc2occ(CC(=O)NC3(C)CCS(=O)(=O)C3)c2cc1C (stereo not given) | -9.66
79 | CN(C)c1ccc(CNc2ccc3c(c2)ncn3C(C)(C)C)cc1 | 8.27
80 | CCOc1ccc(CNc2ccc3c(c2)ncn3C(C)(C)C)cc1 | -2.96
81 | CC(C)(C)n1nnnc1C(c1cccc(C(F)(F)F)c1)N1CCC(O)CC1 (stereo not given) | 2.3
82 | Cc1ccc(-c2noc(C3CCCN(C(=O)c4ccccc4)C3)n2)o1 (stereo not given) | 2.39
83 | Cc1ccc(-c2noc(C3CCCN(C(=O)c4ccc(Cl)cc4)C3)n2)o1 (stereo not given) | 0.38
84 | COc1cccc(C(=O)NNC2=C(C(=O)C(F)(F)F)CCC2)c1 | 0.71
85 | O=C(Nc1cccc(S(=O)(=O)NC2=NCCCCC2)c1)c1cc(-c2ccccc2)nc2ccccc12 | 4.99
86 | CCn1c(SCC(=O)N2CCCCC2C)nnc1-c1ccco1 (stereo not given) | -6.38
87 | O=C(N/N=C/c1cc2ccccc2nc1Cl)[C@H]1C[C@@H]1c1ccccc1 | 22.8
88 | Cc1cccc2cc(/C=N/NC(=O)[C@H]3C[C@@H]3c3ccccc3)c(Cl)nc12 | 1.65
89 | N#Cc1ccc(OCC(=O)Nc2cccc(S(=O)(=O)NC3=NCCCCC3)c2)cc1 | -7.44
90 | Oc1ccc(Nc2nc(-c3ccccc3)nc3ccccc23)cc1 | 10.3
